Compound activity (PubChem BioAssay)
Compounds with a hit are over-represented: about 0.96% of the library has one in this group of screens.
sEH inhibitor – soluble epoxide hydrolase (human) inhibition; P34913; inhibition, % at 2 µM; recombinant human sEH enzymatic activity assay; 0.34% of 91,000 active; AID 707; in the data active means inhibition above about 80%
Target sequence (P34913 whole entry, looked up): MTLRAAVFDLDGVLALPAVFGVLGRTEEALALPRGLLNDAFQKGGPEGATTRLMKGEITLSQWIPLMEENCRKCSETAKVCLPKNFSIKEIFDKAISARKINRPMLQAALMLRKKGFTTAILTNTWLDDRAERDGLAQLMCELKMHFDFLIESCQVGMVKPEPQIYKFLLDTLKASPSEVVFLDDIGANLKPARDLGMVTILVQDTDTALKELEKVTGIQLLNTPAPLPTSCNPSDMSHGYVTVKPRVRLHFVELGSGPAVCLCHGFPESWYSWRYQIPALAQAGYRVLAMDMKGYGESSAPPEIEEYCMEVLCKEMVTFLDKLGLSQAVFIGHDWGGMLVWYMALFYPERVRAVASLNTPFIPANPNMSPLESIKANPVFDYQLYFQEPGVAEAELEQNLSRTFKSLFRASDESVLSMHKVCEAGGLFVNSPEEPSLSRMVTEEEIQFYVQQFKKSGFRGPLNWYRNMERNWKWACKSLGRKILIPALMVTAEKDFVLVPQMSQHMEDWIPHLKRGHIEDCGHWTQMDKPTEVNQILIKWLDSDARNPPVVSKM
sdo1 growth – compounds rescuing growth of sdo1-depleted yeast, bone marrow failure model | S. cerevisiae sdo1-depleted JHY4D growth rescue, OD600 30 h; hits give high values; pdr5 snq2 efflux-pump mutant strain | z-score at 10 µM | 0.21% of 140,000 active;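 active means z-score above 3 at both the 24 hr and the 30 hr optical density reads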;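 further: z-score against mean and SD of all compound wells on the same plate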
E-sel TNF inh – TNF alpha driven E-selectin expression inhibition; inhibition, % at 2 µM; AID 1246; 0.71% of 120,000 active; HUVEC TNFa-induced E-selectin immunofluorescence, high content;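 active means inhibition above the batch mean plus 3 SD, and confirmed as a hit on visual image review, cut at about 43% in these data; inconclusive means passes the inhibition cutoff but fails visual image review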;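 further: 0% = TNF-stimulated DMSO wells and 100% = unstimulated control wells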
sEH act – soluble epoxide hydrolase (human) activation; P34913; purified human sEH enzymatic activity, activator screen; activation, % at 2 µM; 0.04% of 91,000 active; AID 717; in the data active means activation above about 37%
Phagocyt inh – blocks phagocytosis by macrophages | inhibition, % at 5 µM | 0.07% of 110,000 active | J774A.1 macrophage IgG-bead phagocytosis, imaging;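 active means inhibition above the mean of the plate negative controls plus 5 SD, cut at about 13% in these data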;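 further: phagocytic index as fraction of beads internalized from green versus red external bead signal; plate controls were DMSO negative control for no effect and cytochalasin-D positive control for full effect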
cytoskel mod – modifiers of cytoskeleton assembly. HUVEC TNFa F-actin phalloidin imaging, high content. inhibition, % at 2 µM. 0.18% of 91,000 active. AID 836;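 active means inhibition above the batch mean plus 3 SD and confirmed as a hit by visual image inspection, cut at about 30% in these data, passing the limit was not always enough; inconclusive means above the inhibition threshold but rejected on visual inspection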
SDO1 rescue DR – confirmation of growth rescue in SDO1-depleted yeast, bone marrow failure | shares compounds with sdo1 growth | S. cerevisiae JHY4D (SDO1-depleted) growth rescue, OD600, 30 h; hits give high values; efflux-deficient strain, SNQ2 and PDR5 mutated | OD recovery (no concentration beside the values) | 44% of 440 active | AID 949;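 active means yeast growth recovered at 30 hours, either rising with dose fitted slope above 0.001 or with average optical density gain above 0.07, some results past the limit were not filed as active; inactive means growth falling with dose or no effect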;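 further: gain in OD600 from 0 h to 30 h averaged across all seven doses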
* = called active by the depositor; u = inconclusive; x = not tested or not shown.

SMILES | sEH inhibitor | sdo1 growth | E-sel TNF inh | sEH act | Phagocyt inh | cytoskel mod | SDO1 rescue DR
COC(=O)[C@H](C)NC(=O)COc1ccccc1 | 1.9 | 3.82* | x | -1.1 | -0.8 | 2.6 | 0.0417
CCOc1ccc(N(CC(=O)NCc2ccccc2OC)S(C)(=O)=O)cc1 | 1.8 | 0.26 | -1.9 | -3.3 | x | -2.7 | x
CN(C(=S)Nc1ccc(Oc2ccccc2)cc1)c1ccc(O)cc1 | x | -0.18 | 87.1* | x | 0.5 | x | x
CCOc1ccc2nc(SCC(=O)N3CCCc4ccccc43)sc2c1 | 10.3 | -1.26 | 36.7 | -9.8 | x | 5.4 | x
Cc1n[nH]c(C)c1CCc1nc2c3ccccc3nc(SCC(N)=O)n2n1 | -35.3 | -0.15 | x | 35.1 | 0.2 | -41.8 | x
Cc1nnc(NC(=O)CSc2ncnc3c2cnn3-c2ccccc2C)s1 | 5.2 | 1.46 | 27.5 | -3.3 | x | 2.0 | 0.0421
COc1cc(S(=O)(=O)NC2CCCC2)ccc1Cl | 5.8 | 0.45 | 0.0 | -3.4 | -0.6 | -1.3 | x
CC(OC(=O)c1cc(S(=O)(=O)N(C)c2ccccc2)ccc1Cl)C(=O)Nc1ccc2c(c1)OCCO2 (stereo unspecified) | x | -0.11 | 1.9 | x | 3.1 | x | x
O=C(NCCN=C1NS(=O)(=O)c2ccccc21)c1ccco1 | -1.7 | 3.76* | x | 2.5 | -0.5 | 4.8 | 0.0847*
Cn1c(NC(=O)c2cc(Br)ccc2Cl)cc(=O)n(C)c1=O | -24.8 | 0.13 | -2.2 | 23.5 | -0.4 | -1.8 | x
Cc1scc(C(=O)N/N=C/c2ccsc2)c1C | x | 0.34 | -5.3 | x | -0.3 | x | x
CC(C)NC(=O)C1CCCN(S(C)(=O)=O)C1 (stereo unspecified) | -11.8 | 2.09 | -1.8 | 12.4 | -0.6 | -11.1 | 0.066
CCOC(=O)c1sc2nc(CSc3nc4ccccc4n3CC)[nH]c(=O)c2c1C | 2.2 | -1.03 | 76.7* | -2.6 | 3.7 | -25.5 | x
CCCS(=O)(=O)c1c(S(=O)(=O)CCC)c2ccc(C(N)=O)cn2c1C(=O)c1ccc(F)cc1 | x | x | 6.8 | x | x | x | x
CC12CCC(c3c1nc1ccccc1[n+]3[O-])C2(C)C (stereo unspecified) | x | 5.39* | x | x | -1.0 | x | 0.0801*
CN1CCN(S(=O)(=O)c2cccc([N+](=O)[O-])c2)CC1 | -34.8 | x | 7.0 | 38.6* | x | -10.8 | x
COc1ccc(-c2nnc(SCC(=O)N3CCN(c4ccccc4)CC3)o2)cc1OC | x | -0.54 | -14.7 | x | x | x | x
CCCCCOc1ccc(Br)cc1/C(C)=N/NC1=NCCN1 | 0.2 | -1.26 | 4.0 | -0.3 | x | 49.3* | x
CC(C)(C)C1=CC(=O)C(=O)C(C(C)(C)C)=C1 | x | -1.06 | 89.0* | x | -0.8 | x | x
O=C(CCCN1C(=O)c2ccccc2C1=O)NCC1CCCO1 (stereo unspecified) | 11.0 | 1.96 | -10.9 | -11.3 | 2.1 | 20.9 | 0.0347
Cc1c(NC(=O)CN2CCN(c3ccccc3)CC2)c(=O)n(-c2ccccc2)n1C | 10.3 | -0.02 | -11.2 | -7.8 | x | -21.6 | x
CCOC(=O)c1cnn(Cc2ccccc2)c1N | -12.7 | 6.14* | -6.3 | 15.9 | x | -5.6 | 0.0658
COCCn1c(SCC#N)nnc1-c1ccc(OC)cc1 | -4.4 | 9.04* | 12.8 | 7.1 | x | -15.9 | 0.0582
CCC(=O)Nc1sc2c(c1C#N)CC(C)(C)NC2(C)C | x | -0.63 | x | x | -0.6 | -26.8 | x
CN(C)S(=O)(=O)c1ccc(NS(=O)(=O)/C=C/c2ccccc2)cc1 | -2.5 | -0.19 | 98.7* | 2.1 | 1.8 | -2.1 | x
SMILES | sEH inhibitor | sdo1 growth | E-sel TNF inh | sEH act | Phagocyt inh | cytoskel mod | SDO1 rescue DR
COc1ccc(Cl)cc1C(=O)Nc1nnn(C)n1 | 3.3 | 2.26 | 15.5 | -4.6 | -0.2 | -10.4 | 0.0712
CC12CN3CCN(CC(C3)/C1=N\NC(=O)Nc1cccc(Cl)c1)C2 | x | x | -7.4 | x | x | x | x
CCC(=O)Nc1ccc(C(=O)NCCCn2ccnc2)cc1 | x | x | 21.5 | x | x | x | x
Cc1c(NC(=O)c2c(N)n(-c3ccccc3)c3nc4ccccc4nc23)c(=O)n(-c2ccccc2)n1C | x | 0.42 | 76.5* | x | -10.9 | x | x
COc1ccccc1Cc1nc(-c2ccncc2)no1 | x | x | 77.3* | x | x | x | x
N#Cc1cc2sc3nc4ccccc4n3c2cc1C#N | -2.4 | 0.53 | -3.5 | 0.5 | -2.8 | 18.8 | x
